From paper PMC4336329 (PLoS ONE, 2015)
Among all 310,000 compounds or so, about 14,000 (4.5%) showed an effect of 50% or more. Effects have a minus sign here. Many of the other results were omitted from the sample, so strong results are more common in it than they were.

Molecular target: human ether-à-go-go-related gene (hERG) potassium channel (human, UniProt Q12809)
Test: primary screen, population patch clamp on CHO cells stably expressing hERG; higher = less effect of the substance
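Further: peak tail current of the secondary pulse compared with the same well before compound.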

Sequence of human ether-à-go-go-related gene (hERG) potassium channel (Q12809 whole entry, looked up): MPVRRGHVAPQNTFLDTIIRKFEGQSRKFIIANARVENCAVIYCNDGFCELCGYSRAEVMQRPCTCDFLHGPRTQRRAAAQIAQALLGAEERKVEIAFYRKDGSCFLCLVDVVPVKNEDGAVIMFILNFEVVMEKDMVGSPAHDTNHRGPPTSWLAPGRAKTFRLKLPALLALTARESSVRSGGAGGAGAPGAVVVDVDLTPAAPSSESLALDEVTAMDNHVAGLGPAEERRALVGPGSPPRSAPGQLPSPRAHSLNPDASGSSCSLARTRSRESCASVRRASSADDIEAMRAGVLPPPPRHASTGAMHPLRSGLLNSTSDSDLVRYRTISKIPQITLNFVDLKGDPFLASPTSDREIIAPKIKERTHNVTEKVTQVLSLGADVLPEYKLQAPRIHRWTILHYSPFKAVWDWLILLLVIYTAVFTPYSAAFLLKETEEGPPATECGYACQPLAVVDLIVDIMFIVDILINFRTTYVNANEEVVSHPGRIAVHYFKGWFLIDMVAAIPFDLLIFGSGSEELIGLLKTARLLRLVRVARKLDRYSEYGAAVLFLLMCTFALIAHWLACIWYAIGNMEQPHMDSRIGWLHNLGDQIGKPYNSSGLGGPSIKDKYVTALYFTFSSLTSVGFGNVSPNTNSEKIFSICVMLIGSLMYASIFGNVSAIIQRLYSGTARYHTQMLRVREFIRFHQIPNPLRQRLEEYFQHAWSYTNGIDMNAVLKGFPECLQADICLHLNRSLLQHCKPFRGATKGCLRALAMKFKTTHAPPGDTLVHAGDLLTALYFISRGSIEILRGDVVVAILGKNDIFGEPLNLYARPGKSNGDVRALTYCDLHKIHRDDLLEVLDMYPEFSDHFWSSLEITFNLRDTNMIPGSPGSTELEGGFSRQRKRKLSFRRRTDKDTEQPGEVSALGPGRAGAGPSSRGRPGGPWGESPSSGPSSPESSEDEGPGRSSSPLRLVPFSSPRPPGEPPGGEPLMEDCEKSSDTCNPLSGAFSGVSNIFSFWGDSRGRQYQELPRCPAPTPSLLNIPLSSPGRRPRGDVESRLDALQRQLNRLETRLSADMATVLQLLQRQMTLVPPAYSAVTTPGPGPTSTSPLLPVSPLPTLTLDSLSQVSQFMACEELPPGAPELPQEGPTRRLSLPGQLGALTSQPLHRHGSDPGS

Row | Structure (SMILES) | hERG current change (%, negative = inhibition) at 10uM [%]
1 | CSCCC(NC(=O)COc1cccc2ccccc12)C(=O)O (centres unmarked) | 0.83
2 | CC(=O)c1ccc(N2CCN(C(=O)c3ccc4c(c3)OCO4)CC2)cc1 | -45.4
3 | Cc1ccc(Cl)c(OCC(=O)NCc2ccco2)c1 | 1.03
4 | CC(/C=N/Nc1nc2ccccc2[nH]1)=C\c1ccccc1 | -41.8
5 | Cc1cccc(OCC(=O)OCC(=O)c2c(N)n(C)c(=O)n(C)c2=O)c1C | -1.84
6 | CC(C)(C)NC(=O)CSC(=Nc1cccc(F)c1)NC#N | 8.94
7 | CCOC(=O)C1CCN(C(=S)NC2CC3C=CC2C3)CC1 (centres unmarked) | -54.3
8 | COc1cccc(CC2(CO)CCCN(Cc3ccc(CO)o3)C2)c1 (centres unmarked) | -7.04
9 | CCn1c(CC(=O)Nc2ccccc2F)nnc1SCC(=O)N1CCN(c2ccccc2)CC1 | 1.15
10 | Cc1ccc(CN2CCN(Cc3cnc(N(C)C)s3)CC2CCO)o1 (centres unmarked) | 6.05
11 | Cc1ccc(-c2noc(CSc3nc(N)cc(N)n3)n2)cc1 | -4.24
12 | CC(Sc1nnnn1-c1ccccc1)C(=O)Nc1ccc(Cl)cn1 (centres unmarked) | -54.2
13 | Cc1ccc(C(=O)Nc2cccc(C(=O)O)c2)cc1 | 14.4
14 | COc1ccc(CN2C3CCCC2CC(NC(=O)Nc2ccccc2C)C3)cc1 (centres unmarked) | -59
15 | COc1ccccc1NS(=O)(=O)c1cc(NC(=O)C2CC2)ccc1N1CCOCC1 | 45.4
16 | COc1cccc(Oc2coc3cc(OC(=O)N4CCOCC4)ccc3c2=O)c1 | -4.27
17 | CN1CCN(C(=O)C2=C[C@H](C3CCCCC3)C[C@H](OCc3ccc(CO)cc3)O2)CC1 | -61.7
18 | O=C(CN1CCN(c2ccccn2)CC1)NCCc1ccccc1 | -9.55
19 | O=C(Cn1nc(Cc2cccnc2)c2ccccc2c1=O)N1CCN(c2ccccn2)CC1 | -23.1
20 | CC1CC(C)CN(C(=O)CCCn2c(=O)c3cccn3c3cccnc32)C1 (centres unmarked) | -11
21 | O=C(COC(=O)c1ccc(S(=O)(=O)N2CCOCC2)cc1)NC1CCCCCCC1 | 12.2
22 | COc1cccc(OCCCCN2CCCCC2)c1 | -8.36
23 | Fc1ccc(CNCc2ccco2)cc1 | 11.5

Row | Structure (SMILES) | hERG current change (%, negative = inhibition) at 10uM [%]
24 | O=C1N(Cc2cccnc2)C[C@@H]2C[C@@H](c3ccccc3C#Cc3ccccc3)N3CCC[C@@]123 | -69.5
25 | CCN(CC)C(=O)C1CCCN(c2ccc([N+](=O)[O-])cc2/C=N/NC(=O)c2cccc(Br)c2)C1 (centres unmarked) | -0.713
26 | Cc1ccc(-n2[nH]c(C)c(C=NCc3ccncc3)c2=O)cc1 | -54.5
27 | Cc1cc(N2CCN(C)CC2)nc2ccc(NC(=S)NCCN3CCc4ccccc4C3)cc12 | -23.7
28 | O=C(Nc1ccc(S(=O)(=O)N2CCCCC2)cc1)C1CCN(C(=O)c2ccc(F)cc2)CC1 | -33.7
29 | Cc1ccc2oc(=O)n(CC(=O)O)c2c1 | 23.8
30 | COc1cc(CN2CCN(C(O)(c3ccccc3)c3ccccc3)CC2)cc(OC)c1OC.O=C(O)C(=O)O | -55.1
31 | CC(C)C(=O)N(Cc1ccc2c(c1)OCO2)Cc1ccccn1.Cl | -7.53
32 | Cc1c(Cl)cccc1NC(=S)NC(=O)c1cncc(Br)c1 | 17.6
33 | COc1ccc(S(=O)(=O)NCc2ccc(C(=O)NCc3cccnc3)cc2)cc1 | -1.21
34 | COC(=O)c1cccc(-n2nnnc2SCC(=O)Nc2nc3c(s2)CCCC3)c1 | -0.926
35 | CC(=O)c1ccc2c(c1)OCCOCCOCCOCCO2 | -49.3
36 | Cc1cc(NC(=O)C2COc3ccccc3O2)no1 (centres unmarked) | -0.48
37 | O=C(CSc1nc(Nc2ccccc2)nc(N2CCOCC2)n1)N1CCCC1 | -60.4
38 | Cc1c(C)n(Cc2ccccc2)c2ncnc(NCCCN(C)C)c12 | -28.4
39 | Nc1nc2n(n1)C(c1cccs1)CC(c1ccccc1)N2 (centres unmarked) | -23.5
40 | Cc1c(NC(=O)CSc2nnnn2-c2ccc(O)cc2)c(=O)n(-c2ccccc2)n1C | -7.29
41 | Br.CCn1c(=N)n(CC(=O)c2ccc(OC)cc2)c2ccccc21 | -18.6
42 | O=C(c1ccccc1)c1cccn1CC(=O)N1CCN(C2CCCCC2)CC1 | -52.6
43 | COc1ccc(-n2c(SCC(N)=O)nc3sc4c(c3c2=O)CCC4)cc1 | -16.9
44 | COc1ccccc1CN1CC(C(=O)NCCCc2ccc(F)cc2)CCC1=O (centres unmarked) | -41
45 | Cc1ccc(CNC(=O)CCC2CCCN(Cc3cccc4ncccc34)C2)o1 (centres unmarked) | -22.4
46 | O=C(Nc1ccccc1Cl)c1sccc1-c1ccccc1 | -2.39

Row | Structure (SMILES) | hERG current change (%, negative = inhibition) at 10uM [%]
47 | CC(C)n1c(=O)c(C=Nc2ccc(F)cc2)c(O)n(Cc2ccco2)c1=O | -19.7
48 | CCOc1ccccc1C(=O)Nc1cnn(Cc2ccc(F)cc2)c1 | -58.8
49 | CCOc1cc(/C=C2\SC(=N)N(c3nonc3N)C2=O)ccc1OCC(N)=O | 7.01
50 | O=c1[nH]c(CN2CCN(S(=O)(=O)/C=C/c3ccccc3)CC2)nc2cc(Cl)ccc12 | -65.8
51 | COc1ccc(C2(O)CCN(CCCCOc3ccccc3)CC2)cc1 | -70.6
52 | COc1cccc(C(=O)C2CCCN(Cc3cn(C)nc3-c3ccccc3)C2)c1 (centres unmarked) | -68.8
53 | O=C(O)CCCNC(=O)/C=C/c1ccco1 | 12.5
54 | CCCCc1cc(C(=O)Cc2ccccn2)c(O)cc1O | 16.9
55 | CCCCn1c(O)c(C(CC)=NCc2cc(OC)cc(OC)c2)c(=O)[nH]c1=O | -13.8
56 | COc1ccc(COC(=O)CCNC(=O)c2ccc(Cl)cc2)cc1 | -32.5
57 | Cc1cc(Cl)c(S(=O)(=O)N(C)C)cc1OCC(N)=O | 10.5
58 | Cc1csc(NC(=O)CSc2nnc(Cc3cccn3C)n2CCc2ccccc2)n1 | -4.35
59 | COCCN(CCOC)CC(O)COC(c1ccccc1)c1ccccc1 (centres unmarked) | -35.9
60 | Cc1cccc(C)c1NC(=O)CCc1nnc2ccc(N3CCCC3)nn12 | 10.3
61 | Cc1ccccc1C(=O)Oc1ccc2ccc(O)cc2c1 | 14.5
62 | COc1ccc(N2CCN(C(=O)c3cc([N+](=O)[O-])ccc3N3CCN(CCO)CC3)CC2)cc1 | -24.6
63 | O=C(CN1CCOCC1)Nc1ccc(F)cc1 | 2.97
64 | CCCn1nc(C(=O)NNC(=O)CCOc2ccccc2OCC)c2ccccc2c1=O | -21.8
65 | O=C(NCC1CCCN(C2Cc3ccccc3C2)C1)c1cccs1 (centres unmarked) | -40.7
66 | O=C(Nc1ccc(N2CCOCC2)c2nonc12)C1CCCC1 | 3.34
67 | CCN(CC)c1ccc(NC(=O)CCNS(=O)(=O)c2ccc3c(c2)CCC(=O)N3)c(C)c1 | 5.77
68 | COc1cc(-c2nc(-c3cccc(C)c3)no2)cc(OC)c1OC | 0.668
69 | O=C(c1cnn(C(=O)c2cccc(S(=O)(=O)N3CCOCC3)c2)c1)c1cc(Cl)cc(Cl)c1O | -44.5

Row | Structure (SMILES) | hERG current change (%, negative = inhibition) at 10uM [%]
70 | O=[N+]([O-])c1ccc2c(OCc3nnc(-c4ccccc4Br)o3)ncnc2c1 | -74.1
71 | CN1C2C=C(N(CCc3ccccc3)C(=O)c3ccc(Cl)cc3)CC1CC2.Cl (centres unmarked) | -74.8
72 | COC(=O)C1=C(C(=O)OC)C(c2cc([N+](=O)[O-])ccc2O)c2sc(=O)[nH]c2S1 (centres unmarked) | 1.28
73 | CCOc1ccc(S(=O)(=O)N2CCOCC2)cc1NC(=O)CN1C(=O)NC(C)(c2ccccc2)C1=O (centres unmarked) | -52.6
74 | CC(C)CCN(C(=O)CNC(=O)c1cccs1)C(C(=O)NC1CCCCC1)c1cccnc1 (centres unmarked) | -36.4
75 | CCOC(=O)C1CCCN(Cc2ccccc2C)C1 (centres unmarked) | -15.1
76 | O=C(NC(=S)Nc1ccccc1N1CCCC1)c1ccc(-c2cccc([N+](=O)[O-])c2)o1 | -26.7
77 | O=C(/C=C/c1ccc(Cl)cc1)N1CCN(c2c(Cl)cccc2[N+](=O)[O-])CC1 | -58
78 | COc1cccc(CNC(=O)CCCn2nc(C)c3c(C)n(-c4ccccc4)nc3c2=O)c1 | -10
79 | CC(OC(=O)CN1C(=O)NC2(CCCC2)C1=O)C(=O)Nc1cccc(Cl)c1 (centres unmarked) | -15.3
80 | Cc1ccc(NC(=O)CS(=O)(=O)c2cn(CC(=O)N3CCOCC3)c3ccccc23)cc1 | -0.0981
81 | Cc1ccc(S(=O)(=O)NCCC(=O)OCC(=O)Nc2ccccc2Cl)cc1 | -10.5
82 | CCOc1ccc(S(=O)(=O)N2CCC(C(=O)NCc3cccnc3)CC2)cc1 | -27.1
83 | CCOC(=O)c1ncn2c1[C@@H]1CCNC1C(=O)c1cc(OC)ccc1-2 (some centres unmarked) | -68.4
84 | COc1ccccc1N1CCN(S(=O)(=O)CCNC(=O)C2CCCCC2)CC1 | -20.7
85 | O=C(C1=C[C@H](C2CCCCC2)C[C@H](OCc2ccc(CO)cc2)O1)N1CCN(Cc2ccccc2)CC1 | -67.6
86 | O=C(NNC(=O)c1ccccc1Br)c1cccc(Cl)c1 | -7.94
87 | COc1ccc(C(=O)Oc2cc(C)[nH]c(=O)c2[N+](=O)[O-])c(OC)c1 | 11.9
88 | COc1ccc(CN2CCCC(C(=O)N3CCCC3)C2)c(OC)c1.O=C(O)C(=O)O (centres unmarked) | -9.41
89 | CCN1CCN(CC(=O)Nc2nc3ccccc3s2)CC1.O=CO | -22.7
90 | Cc1ccc(CCNC(=O)c2nc(CS(=O)(=O)c3ccc(Cl)cc3)no2)cc1 | 31.6
91 | Cc1c(C(=O)N2CCN(CCc3ccccn3)CC2)oc2ccc(F)cc12 | -72.1
92 | CCn1cc(Cl)c(C(=O)Nc2nc3ccccc3n2CCN2CCCCC2)n1 | -65.5
